Potency and affinity values are given separately. Values without a mark were called inactive. No rule for the calls is given here.
Experiment: VEEV TC-83 cytopathic effect inhibitors, confirmation, cell-based, set 4 (AID 624063)
Conditions: VEEV TC-83 infected cells; series mostly up to 25 µM; inhibition: at the top concentration

| Compound | inhibition |
| --- | --- |
| O=C(NCc1ccco1)C1CCN(C(=O)c2cc3sccc3n2Cc2ccc(F)cc2)CC1 | 13.5% |
| CC(C)(C)OC(=O)N1CCN(Cc2nc3ccc([N+](=O)[O-])cc3c(=O)n2-c2ccccc2F)CC1 | 1.6% |
| CCN1CCN(Cc2nc3ccc(C(F)(F)F)cc3c(=O)n2-c2ccccc2F)CC1 | 20.2% |
| CCN1CCN(Cc2nc3ccccc3c(=O)n2-c2ccccc2F)CC1 | -5% |
